Some test systems named below: DU-145 prostate; K-562 leukemia; MALME-3M melanoma; MDA-MB-231 breast; RXF 393 renal; SF-268 CNS; SF-295 CNS; SF-539 CNS; UACC-257 melanoma; M14 melanoma; HCT-15 colon; HT29 colon; SNB-75 CNS; SNB-19 CNS; U251 CNS; PC-3 prostate; SK-MEL-5 melanoma; UACC-62 melanoma; LOX IMVI melanoma; SK-MEL-28 melanoma.
What all share (experiment): NCI-60 one-dose screen, 48 h (100 = growth as untreated, 0 = no growth, -100 = all killed)
Settings in all cases: 10 µM unless noted

Each structure is given as a SMILES string. This is part of a sample that, as a whole, favours compounds with a hit. Of some 83,000 tested, about 20% had one in any assay.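 A percent growth of 40 corresponds to 60% growth inhibition; 0 means no net growth; -100 means all cells died. Active threshold: below 10.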 Unmarked numbers belong to inactive results. Calls of active or inactive are those of the source.

As to `CC(C)(C)Nc1nc2c(OCCc3ccccc3)cccn2c1-c1cccc(Oc2ccccc2)c1`, the growth is 25.5% in the assay with DU-145 prostate; 15.7% with K-562 leukemia; 0.427% (active) with MALME-3M melanoma; 17.7% with MDA-MB-231 breast; -8.9% (active) in the assay with RXF 393 renal; 32.4% in the assay with SF-268 CNS. Further, the growth with SF-295 CNS is 6.47% (active); in the assay with SF-539 CNS, -0.94% (active); with UACC-257 melanoma, 6.07% (active); in the assay with M14 melanoma it was 18%; in the assay with HCT-15 colon it was 6.6% (active); in the assay on HT29 colon, 6.41% (active). In addition, the growth is 43.5% with SNB-75 CNS; 24.5% with SNB-19 CNS; 13.5% in the assay with U251 CNS; 17.5% with PC-3 prostate; -75% (active) with SK-MEL-5 melanoma; 15% in the assay with UACC-62 melanoma. Also, the growth was 3.93% (active) with LOX IMVI melanoma and 34% in the assay on SK-MEL-28 melanoma.

For `CCOC(=O)c1ccccc1NC1=C(Cl)C(=O)c2nc(C)ccc2C1=O`, the growth with DU-145 prostate is 112%; in the assay with K-562 leukemia, 89.6%; with MALME-3M melanoma, 107%; with MDA-MB-231 breast, 90.3%; in the assay with RXF 393 renal, 102%; in the assay on SF-268 CNS, 99.2%. Moreover, the growth in the assay with SF-295 CNS is 110%; with SF-539 CNS it was 96.1%; with UACC-257 melanoma it was 99.2%; in the assay with M14 melanoma it was 109%; in the assay on HCT-15 colon it was 91.7%; in the assay on HT29 colon it was 112%. For the same molecule, the growth with SNB-75 CNS was 81.1%; with SNB-19 CNS, 92.8%; in the assay with U251 CNS, 104%; in the assay on PC-3 prostate, 96.8%; in the assay with SK-MEL-5 melanoma, 99.9%; with UACC-62 melanoma, 95%. Besides, the growth in the assay on SK-MEL-28 melanoma is 107%.

With `COC(=O)c1cccc(NC2=C(Cl)C(=O)C(C)=C(C)C2=O)c1`, the growth with DU-145 prostate is 110%; with K-562 leukemia, 5.25% (active); in the assay on MALME-3M melanoma, 95.8%; in the assay on MDA-MB-231 breast, 36.5%; in the assay with RXF 393 renal, 104%; in the assay with SF-268 CNS, 97.4%. The growth in the assay with SF-295 CNS is 108%; with SF-539 CNS it was 99.3%; in the assay with UACC-257 melanoma it was 108%; in the assay on M14 melanoma, 92.3%; in the assay with HCT-15 colon it was 112%; in the assay with HT29 colon, 105%. The growth in the assay with SNB-75 CNS was 60.7%; in the assay on SNB-19 CNS, 87%; with U251 CNS it was 102%; in the assay on PC-3 prostate, 71.9%; with SK-MEL-5 melanoma, 95.6%; with UACC-62 melanoma, 85.5%. The growth in the assay with LOX IMVI melanoma is 69%; in the assay on SK-MEL-28 melanoma, 110%.

Take `Fc1cccc(Cl)c1/C=N/Nc1nc(N/N=C/c2c(F)cccc2Cl)nc(N2CCCCC2)n1`: the growth was 61% in the assay with DU-145 prostate; 32.3% in the assay on K-562 leukemia; -4.19% (active) with MALME-3M melanoma; 42.1% in the assay on MDA-MB-231 breast; -3.38% (active) in the assay on RXF 393 renal; 36.7% with SF-268 CNS. The growth in the assay with SF-295 CNS was 2.57% (active); with SF-539 CNS, 56.3%; in the assay on UACC-257 melanoma, 11.7%; with M14 melanoma it was 11.9%; with HCT-15 colon, 3.94% (active); in the assay on HT29 colon it was 3.5% (active). Besides, the growth in the assay with SNB-75 CNS was 37.5%; in the assay with SNB-19 CNS, 25.8%; in the assay with U251 CNS it was 26.8%; in the assay with PC-3 prostate, 18.7%; in the assay with SK-MEL-5 melanoma it was -59.1% (active); in the assay with UACC-62 melanoma, 18.3%. In addition, the figures for the growth in the assay on LOX IMVI melanoma and in the assay on SK-MEL-28 melanoma were 19.6% and 44.9%, respectively.

For the molecule `Cc1cc(Br)ccc1-n1cc(C#N)c(N)c1C(=O)c1ccc(Br)cc1`, the growth was 119% in the assay with DU-145 prostate; 119% with K-562 leukemia; 106% in the assay with MALME-3M melanoma; 93.6% with MDA-MB-231 breast; 108% in the assay with RXF 393 renal; 114% in the assay with SF-268 CNS. In addition, the growth with SF-295 CNS is 98.5%; with SF-539 CNS, 97.4%; in the assay with UACC-257 melanoma, 103%; in the assay with M14 melanoma, 89.4%; in the assay on HCT-15 colon it was 97.6%; in the assay on HT29 colon, 102%. For the same molecule, the growth in the assay on SNB-75 CNS was 95.6%; in the assay on SNB-19 CNS, 96.3%; with U251 CNS it was 99.9%; with PC-3 prostate, 103%; in the assay on SK-MEL-5 melanoma, 95.7%; in the assay on UACC-62 melanoma, 94.3%. The growth in the assay with SK-MEL-28 melanoma was 102%.

With `C#CCOc1cccc(/C(N)=N/C(N)=N/c2nc3ccccc3s2)c1`, the growth in the assay on DU-145 prostate is 97.4%; in the assay on K-562 leukemia, 82.2%; in the assay with MALME-3M melanoma, 111%; with MDA-MB-231 breast it was 81.9%; in the assay on RXF 393 renal, 116%; in the assay with SF-268 CNS it was 100%. The growth with SF-295 CNS is 31.2%; in the assay on SF-539 CNS it was 105%; in the assay on UACC-257 melanoma, 107%; in the assay on M14 melanoma, 95.8%; in the assay on HCT-15 colon, 57.4%; in the assay with HT29 colon, 108%. Further, the growth in the assay with SNB-75 CNS is 109%; in the assay with SNB-19 CNS, 95.5%; with U251 CNS, 84.9%; in the assay on PC-3 prostate, 69.8%; with SK-MEL-5 melanoma it was 95.3%; with UACC-62 melanoma, 92.3%. Besides, the results for the growth in the assay with LOX IMVI melanoma and in the assay on SK-MEL-28 melanoma were -1.89% (active) and 115%, respectively.

Regarding `O=[N+]([O-])c1ccc(NC(=S)NNC(=S)Nc2ccc(Br)cc2)cc1`, the growth in the assay with DU-145 prostate was 104%; in the assay with K-562 leukemia, 49.1%; in the assay with MALME-3M melanoma, 89.4%; in the assay with MDA-MB-231 breast it was 91.6%; with RXF 393 renal, 103%; with SF-268 CNS, 101%. Also, the growth in the assay on SF-295 CNS is 72.6%; in the assay on SF-539 CNS it was 95.2%; with UACC-257 melanoma it was 95.2%; with M14 melanoma it was 87.9%; with HCT-15 colon it was 42.1%; in the assay on HT29 colon, 95%. The growth in the assay on SNB-75 CNS is 121%; in the assay with SNB-19 CNS, 98.6%; in the assay on U251 CNS, 88.4%; with PC-3 prostate, 75.3%; in the assay with SK-MEL-5 melanoma, 92.7%; with UACC-62 melanoma, 48.5%. Besides, the growth was 60.9% with LOX IMVI melanoma and 102% in the assay on SK-MEL-28 melanoma.

The values are drawn from PubChem BioAssay (NCI).
